# Source: PubChem BioAssay
# MARV entry inh = blocks Marburg virus binding or cell entry; 18,000 tested, 6.5% active; AID 720532; Potency, µM (series often up to 49.2 µM), for inactives: top-dose activity change, negative = inhibition, usual class: inhibitors; Marburg virus pseudotype entry/binding inhibition, cell-based
# LASV entry inh = inhibitors of Lassa virus binding or entry into cells; Lassa virus pseudotyped entry inhibition, cell-based qHTS; Potency, µM (top dose mostly 49.2 µM), without a hit: at the highest dose activity change, negative = inhibition, actives largely listed as inhibitors; 18,000 tested, 4.1% active; AID 720533
# An asterisk follows results filed as active; ? = inconclusive; · = no result shown; ! = repeats disagree; [ ] = remark or other dose. Compounds with a hit are over-represented: about 8% of the library has one in this group of screens. Calls follow the shape of the full dose curve; tested in HEK293 cells. % is scaled to controls: 0 for no effect and ±100 for the full control effect; potency is read from the fitted curve at half-maximal effect.
SMILES,MARV entry inh,LASV entry inh
Cc1nnc2n1-c1sc(CCC(=O)N3CCOCC3)cc1C(c1ccccc1Cl)=NC2,11%,-16%
COC(=O)C1=C(C)N(Cc2ccccc2)C(=NCCc2ccc(O)cc2)NC1c1ccc(Br)cc1 (configuration not stated),2%[8.59 µM],-24%[8.59 µM]
CC(Cc1ccccc1)NCc1ccccc1Cl (configuration not stated),3%,-2%
N=C(N)SCCc1ccc(OCc2ccc([N+](=O)[O-])cc2)cc1,14µM*,-15%
CC[C@@H]1CN2CCc3cc(OC)c(OC)cc3[C@H]2C[C@@H]1C[C@H]1NCCc2cc(OC)c(OC)cc21,?,0.32µM*
NC(N)=NN=C(/C=C/c1ccc([N+](=O)[O-])o1)/C=C/c1ccc([N+](=O)[O-])o1,14µM*,6.3µM*
CC(C)C[C@H](CO)NS(=O)(=O)c1cccc(Cl)c1F,85%,6%
COC(=O)[C@H](Cc1ccccc1)N1C[C@@H](N2CCC[C@@H]2C)C[S+]1(=O)[O-],20%,14%
CC(=O)[C@]12[C@H](c3ccccc3)[C@@H]3CCN(C(=O)N[C@H]1c1ccccc1)[C@@]32C,-11%[8.59 µM],-1%[8.59 µM]
COCC=CC1=CC2=CC(=O)C(C)(OC(=O)c3cnc4ccccc4n3)C(=O)C2=CN1Cc1ccc(OC)cc1 (configuration not stated),-2%[8.59 µM],11%[8.59 µM]
COc1ccc(-c2nc3cc(C)ccc3cc2CN(C(=O)c2ccco2)C2CC2)cc1OC,-7%,-24%
COc1cc2c(c(OC)c1OC)C(c1ccc3c(c1)OCO3)CC(=O)O2 (configuration not stated),54%,-4%
O=C(OC[C@H]1O[C@](O)(COC(=O)c2cccnc2)[C@@H](OC(=O)c2cccnc2)[C@@H]1OC(=O)c1cccnc1)c1cccnc1,3%,-8%
COCCNc1nc(-c2ccccc2CN(C)C)nc2ccccc12,13µM*,-24%
CC(=O)NNC(=O)N1Cc2ccccc2Oc2ccc(Cl)cc21,5%,-11%
CC=C[C@@H]1Oc2ccc(OC)cc2N2C(=O)[C@H](C)[C@@H](OCOC)[C@H]12,-23%[8.59 µM],-6%[8.59 µM]
CC1=C[C@@H](COCc2ccccc2)O[C@@]2(C1)C(=O)N(CC1CC1)c1ccccc12,1%[8.59 µM],-24%[8.59 µM]
COC(=O)C1C2CC(C)C(c3ccccc32)N1C(=O)C(F)(F)F (configuration not stated),?,-9%[8.59 µM]
CCN1C(=O)[C@@H]2[C@H]3[C@H](O)[C@H](O)CC(=NO[C@@H]4O[C@H](COC(C)=O)[C@@H](OC(C)=O)[C@H](OC(C)=O)[C@@H]4OC(C)=O)[C@@H]3CC[C@H]2C1=O,12%[8.59 µM],5%[8.59 µM]
C[C@H](Cc1ccccc1)Nc1ncnc2c1ncn2[C@@H]1O[C@H](CO)[C@@H](O)[C@H]1O,35%,13%
Cc1cc(=O)oc2cc(OCc3cn(CC(=O)c4ccc(O)cc4)nn3)ccc12,22%,12%
COc1ccc(CN2CCOc3ccc(CN4CCC(O)(c5cccnc5)CC4)cc3C2)cc1OC,?,-4%
CC(C)=CCN1C(=O)[C@@]2(CC(C)=CC[C@@H](COc3ccccc3)O2)c2ccccc21,3%[8.59 µM],-17%[8.59 µM]
CCN(CC)CCC[C@H](C)Nc1ccnc2cc(Cl)ccc12,-22%[17.8 µM],24%[17.8 µM]
Oc1ccc(/C=C/c2cc(O)cc(O)c2)cc1,7.1µM*,7.9µM*
SMILES,MARV entry inh,LASV entry inh
CNCCCN1c2ccccc2CCc2ccccc21,7.9µM*,?
O=C(CCN1CCN(CCO)CC1)N1c2ccccc2Sc2ccc(C(F)(F)F)cc21,?,-15%
COC(=O)C(C(=O)OC)[C@@H]1O[C@@]23COC=C[C@]2(C)[C@@H]3c2ccccc21,?,3%[8.59 µM]
Clc1cccc(Nc2nnc(-c3ccccc3)c3ccccc23)c1,7.1µM*!,3.5µM*
CC(=O)[C@H]1CC[C@H]2[C@@H]3CC[C@@H]4C[C@H](O)CC[C@]4(C)[C@H]3CC[C@]12C,0%,-3%
COC(=O)[C@@H]1[C@H](CCc2ccccc2)NC(=O)N(Cc2ccccc2)[C@H]1C,-24%[8.59 µM],·
CC(=O)OC[C@]12C[C@H](OC(=O)CC(C)C)C(C)=C[C@H]1O[C@H]1[C@H](O)[C@@H](OC(C)=O)[C@@]2(C)[C@]12CO2,8.9µM*,0.18µM*
CC(C)c1c(O)ccc2c1CCC1[C@@](C)(CO)CCC[C@@]21C (some centres not stated),-8%,?
COC(=O)C[C@@](O)(CCC(C)(C)O)C(=O)O[C@@H]1C(OC)=C[C@]23CCCN2CCc2cc4c(cc2[C@@H]13)OCO4,0.1µM*,0.11µM*
CC(C)(C)c1ccc(C(O)CCCN2CCC(C(O)(c3ccccc3)c3ccccc3)CC2)cc1 (configuration not stated),?,16µM*
C=CCC1=C(C)C(OC(=O)C2C(C=C(C)C)C2(C)C)CC1=O (configuration not stated),?,28µM*
CC#CCN1C(=O)NC(c2ccccc2)C(C(=O)OC)=C1C (configuration not stated),?,8%[8.59 µM]
COC(=O)C1=C(C)N(Cc2ccccc2)C(=NCC(C)C)NC1c1cccc(C(F)(F)F)c1 (configuration not stated),9%[8.59 µM],·
CC12C=C(C=Cc3ccc(C(F)(F)F)cc3)C(C)(C1)C(c1ccc(C(F)(F)F)cc1)CC2=O (configuration not stated),6%[8.59 µM],-1%[8.59 µM]
C[C@H]1CC[C@]2(NC1)O[C@H]1C[C@H]3[C@@H]4CC[C@H]5C[C@@H](O[C@@H]6O[C@H](CO)[C@H](O[C@@H]7O[C@H](CO)[C@@H](O)[C@H](O[C@@H]8OC[C@@H](O)[C@H](O)[C@H]8O)[C@H]7O[C@@H]7O[C@H](CO)[C@@H](O)[C@H](O)[C@H]7O)[C@H](O)[C@H]6O)CC[C@]5(C)[C@H]4CC[C@]3(C)[C@H]1[C@@H]2C,4.5µM*,14µM*
COc1ccc(COC(=O)NN=C2C[C@@H](O)[C@@H](O)[C@@H]3[C@H]4C(=O)N([C@@H](C)c5ccccc5)C(=O)[C@@H]4CC[C@H]23)cc1,-1%[8.59 µM],·
CC(C)(C)n1nc(-c2ccc(Cl)cc2)c2c(N)ncnc21,39%,6%
CCCCn1c(C)cc2c(c1=O)[C@H]1O[C@](CCCC)(Cc3cc(C#N)ccc31)O2,?,14%[8.59 µM]
C=C1C[C@H](OC(=O)C(C)(O)CCl)C2C(=C)C(=O)O[C@@H]2C2C1C[C@H](O)[C@]2(O)CCl (some centres not stated),20µM*,?
CC/C(=C(/CC)c1ccc(O)cc1)c1ccc(O)cc1,?,3.5µM*
CCN1CCCC1CNC(=O)c1cc(S(N)(=O)=O)ccc1OC (configuration not stated),3%,17%
COc1cccc([C@@H]2Oc3ccc(Br)cc3C(=O)[C@@H]2OC(=O)Nc2cc(OC)c(OC)c(OC)c2)c1,5%[8.59 µM],-10%[8.59 µM]
CN1CCC[C@H]1c1cccnc1,6%,7%
O=C(C=Cc1ccccc1)Nc1cccc(C(=O)NCCc2ccccc2)c1,8%,-13%
COC[C@H]1O[C@@H]2O[C@@H]1[C@@H](C=Cc1ccccc1)C[C@H]2C,5%[8.59 µM],20%[8.59 µM]
